Test results from PubChem BioAssay (NCATS).
Records with an inconclusive call do not appear. The source made the active and inactive calls. Calls follow the shape of the dose curve; as a rule, active = well fitted curve in the direction sought with a large enough effect; inconclusive = small, poorly fitted or top-dose-only effect, or another doubt; inactive = no such curve, though single readings can be large; an effect the other way counts as inactive or inconclusive.

How the values were obtained:
[1] = target: Ubiquitin carboxyl-terminal hydrolase 1 (Homo sapiens) (UniProt O94782); assay: Inhibitors of USP1/UAF1: Pilot qHTS (AID 504865);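 also: rhodamine fluorescence freed from ubiquitin-rhodamine substrate followed over time; top concentration of the series differs between compounds; nearly all actives have a fitted effect of over 35% in size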
Procedure, shortened: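 Enzyme-free wells gave the negative control, while test wells held 1nM USP1/UAF1 preincubated with compound for 15 min at room temperature. Ub-Rho at 150nM final started the reaction, and fluorescence at 480/540 nm was recorded kinetically.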

[2] = S16 Schwann cell viability assay (CellTiter-Glo assay) (AID 624031);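 also: native untransfected S16 rat Schwann cells; nearly all actives have a fitted effect of over 70% in size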
Procedure, shortened: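 Counter-screen for cytotoxicity: parental S16 rat Schwann cells lacking the PMP22 reporters, treated 24 h with compound, viability from cellular ATP by CellTiter-Glo luminescence, normalized to DMSO (0%) and no-cell wells.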

[3] = test system: 3D7; assay: qHTS profiling for inhibitors of Plasmodium falciparum proliferation (AID 504749); also: nearly all actives have a fitted effect of over 60% in size; details: P. falciparum in erythrocytes, SYBR Green DNA, 72 h; series mostly up to 28.7 µM
Procedure, shortened: (§1)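 Each compound contacts P. falciparum-infected red blood cells for 72 h at 37 C; lysis buffer (Tris, EDTA, saponin, Triton X, SYBR Green I) is added and fluorescence measured next morning; values normalized to controls.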

[4] = test system: 7G8; assay: as above; details: P. falciparum in erythrocytes, SYBR Green DNA, 72 h; series mostly up to 28.7 µM
Procedure, shortened: as §1

[5] = test system: AA1029; assay: as above; details: P. falciparum in erythrocytes, SYBR Green DNA, 72 h; series mostly up to 28.7 µM
Procedure, shortened: as §1

[6] = test system: CP215; assay: as above; details: P. falciparum in erythrocytes, SYBR Green DNA, 72 h; series mostly up to 28.7 µM
Procedure, shortened: as §1

[7] = test system: CP260; assay: as above; details: P. falciparum in erythrocytes, SYBR Green DNA, 72 h; series mostly up to 28.7 µM
Procedure, shortened: as §1

[8] = test system: CP286; assay: as above; details: P. falciparum in erythrocytes, SYBR Green DNA, 72 h; series mostly up to 28.7 µM
Procedure, shortened: as §1

[9] = test system: CP291; assay: as above; details: P. falciparum in erythrocytes, SYBR Green DNA, 72 h; series mostly up to 28.7 µM
Procedure, shortened: as §1

[10] = test system: CP297; assay: as above; details: P. falciparum in erythrocytes, SYBR Green DNA, 72 h; series mostly up to 28.7 µM
Procedure, shortened: as §1

[11] = test system: CP315; assay: as above; details: P. falciparum in erythrocytes, SYBR Green DNA, 72 h; series mostly up to 28.7 µM
Procedure, shortened: as §1

[12] = test system: CP335; assay: as above; details: P. falciparum in erythrocytes, SYBR Green DNA, 72 h; series mostly up to 28.7 µM
Procedure, shortened: as §1

[13] = test system: DIV14; assay: as above; details: P. falciparum in erythrocytes, SYBR Green DNA, 72 h; series mostly up to 28.7 µM
Procedure, shortened: as §1

[14] = test system: DIV17; assay: as above; details: P. falciparum in erythrocytes, SYBR Green DNA, 72 h; series mostly up to 28.7 µM
Procedure, shortened: as §1

[15] = test system: Dd2; assay: as above; details: P. falciparum in erythrocytes, SYBR Green DNA, 72 h; series mostly up to 28.7 µM
Procedure, shortened: as §1

[16] = test system: GB4; assay: as above; details: P. falciparum in erythrocytes, SYBR Green DNA, 72 h; series mostly up to 28.7 µM
Procedure, shortened: as §1

[17] = test system: ICS; assay: as above; details: P. falciparum in erythrocytes, SYBR Green DNA, 72 h; series mostly up to 28.7 µM
Procedure, shortened: as §1

[18] = test system: JCK; assay: as above; details: P. falciparum in erythrocytes, SYBR Green DNA, 72 h; series mostly up to 28.7 µM
Procedure, shortened: as §1

[19] = test system: N140; assay: as above; details: P. falciparum in erythrocytes, SYBR Green DNA, 72 h; series mostly up to 28.7 µM
Procedure, shortened: as §1

[20] = test system: TAB165; assay: as above; details: P. falciparum in erythrocytes, SYBR Green DNA, 72 h; series mostly up to 28.7 µM
Procedure, shortened: as §1

Measured: Potency

Ubiquitin carboxyl-terminal hydrolase 1 (Homo sapiens), sequence (O94782 whole entry, looked up): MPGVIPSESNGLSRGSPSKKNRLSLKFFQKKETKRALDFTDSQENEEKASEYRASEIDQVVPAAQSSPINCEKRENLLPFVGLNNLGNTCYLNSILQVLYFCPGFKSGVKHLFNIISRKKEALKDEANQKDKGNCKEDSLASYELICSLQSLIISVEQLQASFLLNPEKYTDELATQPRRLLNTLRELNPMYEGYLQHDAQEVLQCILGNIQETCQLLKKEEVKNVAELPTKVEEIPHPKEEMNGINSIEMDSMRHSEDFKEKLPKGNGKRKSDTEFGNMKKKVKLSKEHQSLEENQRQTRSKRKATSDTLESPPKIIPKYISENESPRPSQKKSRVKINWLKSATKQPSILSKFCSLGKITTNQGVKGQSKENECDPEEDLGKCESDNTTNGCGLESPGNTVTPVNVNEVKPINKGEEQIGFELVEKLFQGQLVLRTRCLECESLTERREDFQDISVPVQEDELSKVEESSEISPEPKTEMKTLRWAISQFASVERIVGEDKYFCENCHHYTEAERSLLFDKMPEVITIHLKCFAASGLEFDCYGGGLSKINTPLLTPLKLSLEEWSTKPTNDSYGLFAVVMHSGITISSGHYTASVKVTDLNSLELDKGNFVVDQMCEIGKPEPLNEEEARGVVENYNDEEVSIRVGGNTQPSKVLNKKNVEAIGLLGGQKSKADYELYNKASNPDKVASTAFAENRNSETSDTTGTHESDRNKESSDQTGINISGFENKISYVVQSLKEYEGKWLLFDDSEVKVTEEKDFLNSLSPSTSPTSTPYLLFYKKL

C[C@]12CC[C@H]3c4ccc(O)cc4CC[C@@H]3[C@H]1CC[C@@H]2OP(=O)(O)O
inactive: all assays above

N[C@@H](Cc1ccccc1)C(=O)O
inactive: all assays above
